# High-throughput results deposited in PubChem by National Center for Advancing Translational Sciences (NCATS).
# Pf growth 48h – P. falciparum growth inhibition at 48 hours (one generation); P. falciparum luciferase growth in erythrocytes, 48 h; Potency, µM (highest dose often 28.7 µM), inactives show at the highest dose activity change, negative = inhibition, hits mostly inhibitors; hit rate 5.9% among 310,000; AID 504832; also: % is scaled to controls: 0 for no effect and ±100 for the full control effect
#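 A one-generation exposure of luciferase-tagged malaria parasites in RPMI 1640/Albumax erythrocyte culture, 37 C and 5% CO2. Inhibition is inferred from decreased luminescence after adding detection reagent.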
# NS1 function inh – influenza NS1 inhibition; Potency, µM (top dose mostly 46.1 µM), inactives show at the top dose activity, positive = more growth; hit rate 0.4% among 270,000; calls by dose curve; also: actives are rising curves; nearly all actives have a fitted effect of over 50% in size
#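 Compounds were scored for reversing the slow growth caused by influenza A NS1 in S. cerevisiae, measured by optical density at 600 nm. Assay medium contained 2% galactose at pH 6.0; NS1-free yeast of the same strain were the positive control.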
# Pf growth 96h – inhibits malaria parasite growth, 96 h; hit rate 6.9% among 320,000; Potency, µM (titrated, usually from 28.7 µM), for inactives: top-dose activity change, negative = inhibition, usual class: inhibitors; P. falciparum luciferase reporter growth, 96 h; also: % is scaled to controls: 0 for no effect and ±100 for the full control effect
#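 96 h incubation, 37 C, 5% CO2, of luciferase-reporter P. falciparum-infected RBCs (2% hematocrit, 0.05% parasitemia final) with test compounds; endpoint luminescence.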
# SARS PLP yeast – SARS-CoV PLP inhibition in yeast | S. cerevisiae expressing SARS-CoV PLpro, growth rescue | hit rate 0.19% among 330,000 | Potency, µM (doses to about 32.9 µM), without a hit: at the highest dose activity, positive = growth rescue, usual class: activators | AID 485353; calls by dose curve; also: 0% is about no effect; nearly all actives have a fitted effect of over 55% in size
# * = called active by the depositor; ? = inconclusive; / = no result given; ! = not confirmed by another sample; [ ] = dose if it differs, or a comment. A selection: hits, their analogues and other compounds. The true share with any hit is near 10%. Unless noted, calls follow the shape of the dose curve; as a rule, active = well fitted inhibition curve with a large enough effect; inconclusive = small, poorly fitted or top-dose-only effect, or another doubt; inactive = no such curve, though single readings can be large or run the other way. Potency is read from the fitted curve at half-maximal effect.
SMILES,Pf growth 48h,NS1 function inh,Pf growth 96h,SARS PLP yeast
CCOc1ccc(-n2c(N)c(-c3nc4ccccc4n3C)c3nc4ccccc4nc32)cc1,3.0%,14.3%,2.94µM*,10.4%
S=C(NCc1ccncc1)Nc1cc(Cl)cc(Cl)c1,13.1µM*,-3.2%,35.2%,1.4%
O=S(=O)(c1ccccc1C(F)(F)F)N1CCN(S(=O)(=O)c2ccccc2C(F)(F)F)CC1,/,1.1%,-20.5%,-5.4%
CCCN(Cc1nnc(-c2cccs2)o1)C(=O)CN1C(=O)NC2(CCCCC2C)C1=O (stereo unspecified),-28.0%,/,?,1.2%
CCc1ccc(OCC(=O)O/N=C(\N)c2ccncc2)c(Br)c1,178.8%,-22.8%,7.38µM*,-14.0%
Cn1cc(CCNC(=O)c2ccc3nc(Cc4ccccc4F)oc3c2)cn1,64.0%,-17.9%,1.85µM*,-3.5%
NC(=O)c1cc([N+](=O)[O-])ccc1NCc1cnccn1,-28.0%,/,0.0%,1.0%
Cc1ccc(NCc2nnc(SCC(=O)N3CCc4ccccc43)n2C)cc1,-27.8%,-5.4%,4.65µM*,3.7%
Cc1onc(-c2ccccc2Cl)c1C(=O)NC(=S)Nc1ccc(C(C)C)cc1,5.22µM*,14.5%,13.1µM*,-0.6%
Cn1c(-c2ccc(Cl)cc2)cnc1NCc1cc2c(cc1[N+](=O)[O-])OCO2,?,-10.5%,56.6%,6.3%
C[C@@H](C(=O)NCc1ccc(S(C)(=O)=O)cc1)[C@@H]1C[C@@]1(C)[C@@H](NC(=O)OCc1ccccc1)c1ccccc1,-13.2%,-5.1%,?,1.9%
Cc1nn(C)c(C)c1S(=O)(=O)N(CC(=O)NCCCN1CC(C)CC(C)C1)c1ccc(C(C)C)cc1 (stereo unspecified),?,-16.3%,-6.8%,0.6%
COc1ccc(C(=O)NCc2cnn(C)c2C)cc1OC1CCN(C(C)C)CC1,15.3%,3.1%,?,-4.3%
O=C(CCCCCNc1nc(=S)[nH]c2ccccc12)NCCc1ccccc1,-12.1%,8.2%,0.0%,2.2%
CN(CCCNC(=O)CCC(=O)N1CCOc2ccc(Cl)cc21)Cc1ccccc1,2.8%,3.5%,14.7µM*,1.1%
O=C(CCCCCCCCC(=O)N/N=C/c1ccco1)N/N=C/c1ccco1,-12.8%,-4.2%,?,?
CCN1C(=O)[C@H]2[C@@H](c3ccc(-c4ccc(F)cc4)cc3)N[C@@](C)(C(=O)OC)[C@H]2C1=O,/,/,/,-20.0%
CC(/C=N/NC(=O)c1ccccc1F)=C\c1ccccc1,46.3%,-14.5%,21.5%,-11.5%
Cc1ccc(S(=O)(=O)N(C)c2ccc(C(=O)Nc3cccc(C)n3)cc2)cc1,-2.4%,-44.7%,0.0%,-6.8%
Cn1c(Cc2cccs2)nnc1SCC(=O)N1CCc2ccccc21,-13.1%,-0.6%,/,0.1%
COc1ccc(Cc2nc(-c3cccc(C)c3)no2)cc1,/,0.5%,14.7µM*,?
COc1ccc2cc(S(=O)(=O)N3CCCC3)ccc2c1,-1.1%,-10.9%,6.57µM*,-1.5%
CC(=O)N1CCN(C(=S)NC(=O)c2c(-c3ccccc3Cl)noc2C)CC1,7.9%,/,?,1.9%
O=C(Nc1ccccc1)N1CCCN(c2ccc(C(F)(F)F)cc2[N+](=O)[O-])CC1,13.1µM*,-2.0%,10.4µM*,0.1%
C/C(CC(=O)Nc1cccc(C(F)(F)F)c1)=N\NC(=O)c1cnccn1,-11.5%,21.7%,-17.1%,-1.6%
SMILES,Pf growth 48h,NS1 function inh,Pf growth 96h,SARS PLP yeast
CN1CCN(c2ccccc2NC(=O)c2c(F)cccc2F)CC1,?,/,3.7µM*,4.5%
Cc1cc(=O)oc(C)c1C(=O)NCCNC(=O)c1c(C)cc(=O)oc1C,-0.7%,6.4%,/,0.1%
CCCOc1ccc(-c2nnn(CC(=O)c3ccc4c(c3)OCCO4)n2)cc1,?,-23.5%,7.38µM*,-10.5%
COc1ccc(S(=O)(=O)N2CCCCCC2)cc1C(=O)N1CCN(c2ccccc2C)CC1,11.7µM*,/,5.86µM*,5.0%
CCOC(=O)C1CCN(C(=O)Nc2ccc3nc(-c4ccco4)c(-c4ccco4)nc3c2)CC1,10.4µM*,21.1%,?,2.0%
COCCn1c(C)cc(/C=C(\C#N)C(=O)OCC(=O)N(C)c2c(N)n(Cc3ccccc3)c(=O)[nH]c2=O)c1C,?,/,13.1µM*,-2.2%
COc1ccccc1N1CCN(C(=O)c2cc(S(=O)(=O)N3CCCCC3)ccc2C)CC1,/,/,/,0.8%
C1=C(CCNc2ncnc3c2[nH]c2ccccc23)CCCC1,?,-37.7%,0.262µM*,-101.9%
CN(C)c1ccc(-c2n[nH]c(=S)n2-c2ccccc2)cc1,1.7%[5.75 µM],/,?,0.9%
CC(/C=C/C=C/c1ccccc1)=N\NC(=O)c1cccnc1,-23.0%,/,?,-3.1%
CN1C(C)(C)CC(=NOC(=O)c2ccccc2)CC1(C)C,-20.0%,-2.2%,10.4µM*,2.9%
CCNc1ccc(C(=O)OCC)cc1NC(=O)c1cccc(S(=O)(=O)N(C)c2ccccc2)c1,?,?,2.33µM*,6.8%
Cc1ccc2[nH]c3c(NCc4ccccc4)ncnc3c2c1,?,-1.7%,?,-3.0%
C=C(C(=O)c1ccccc1)C(C(=C)C(=O)c1ccccc1)c1ccc(OC)cc1,2.08µM*,-3.3%,?,0.1%
CC(C)OC(=O)CSc1nnc(-c2cnccn2)n1C,3.7%,6.0%,10.4µM*,-6.0%
COc1ccc(-n2nnnc2CNC(=O)C(=O)c2c[nH]c3ccccc23)cc1,?,/,9.9%,-0.8%
CCC(=O)c1ccc(OCC(=O)Nc2nc(-c3cccnc3)cs2)cc1,?,/,?,-5.5%
CC1CC(C)CN(C(=O)c2cc(-c3ccncc3)nc3ccccc23)C1 (stereo unspecified),9.28µM*,/,?,-11.7%
COC(=O)C1=C(C)N(Cc2ccccc2)C(=NCC2CC2)N[C@H]1c1ccccc1,9.28µM*!,-1.7%,23.9%,-7.1%
CCCN(CC(=O)Nc1ccccc1OC)C(=O)CCNC(=O)c1ccccc1OC,-6.8%,/,1.3%,-11.7%
CC(C)C(C(=O)NCC1CCCO1)N(C(=O)CNS(=O)(=O)c1ccccc1)C1CCCCC1 (stereo unspecified),-14.0%,-8.0%,24.9%,-0.5%
CCOc1cc(-c2cc(N)n[nH]2)cc(OCC)c1OCC,13.1µM*,?,104.7%,14.7%
CNC(=S)N(CCc1c(C)[nH]c2ccc(OC)cc12)Cc1cc(OC)c(OC)c(OC)c1,10.4µM*,17.2%,14.7µM*,24.7%
COc1ccc(C(=O)N/N=C/c2ccc(OC)c(COc3ccc(F)cc3F)c2)cc1,?,9.3%,-1.6%,-2.0%
COC(=O)CSc1nnc(-c2cnccn2)n1C,-14.5%,1.2%,/,9.2%
OC(c1ccc(F)cc1)C(c1ccccc1)N1CCOCC1 (stereo unspecified),3.8%,4.7%,1.85µM*,/
CCCCN(CC)CCCNC(=O)c1cc2c(-c3ccc(OC)c(OC)c3)nn(C)c2s1,2.62µM*,-1.2%,?,2.7%
COc1ccccc1CNC(=O)CCC(=O)N1CCOc2ccc(Cl)cc21,-5.8%,-11.8%,?,3.0%
CC(C)OC(=O)C1CC(C)(O)C(=O)C(C(=O)OC(C)C)C1c1ccc([N+](=O)[O-])cc1 (stereo unspecified),?,/,?,-2.8%
